KB-V1 cytotox: kills drug-selected multidrug resistant KB-V1 cells. KB-V1 MDR cells viability, CellTiter-Glo, 72 h. Potency, µM (doses to about 46.1 µM), hits mostly cytotoxic. hit rate 3.4% among 400,000; further: nearly all actives have a fitted effect of over 60% in size
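In this primary screen, KB-V1 cells overexpressing P-gp are incubated with library compounds (lowest to highest concentration) for 72 h at 37 degrees C before a luminescent ATP viability read.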
Giardia kill: Giardia lamblia killing; Giardia lamblia trophozoite viability; activity change, % at 7.66 µM, hits read low; hit rate 0.15% among 340,000; AID 540267; in the data active means activity change below about -80%; inconclusive means between about -30% and that limit;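 further: parasites exposed to compound for two days anaerobically before the ATP read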
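Killing of trophozoites was scored by loss of ATP luminescence after a 48 hrs anaerobic exposure to compounds at 37 deg C, using 100 cells per well.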
Nrf2 block: Nrf2 pathway inhibition; A549 ARE-Fluc reporter, luciferase luminescence, 18-24 h; Potency, µM (highest dose often 46 µM), hits mostly inhibitors; hit rate 2.1% among 360,000; AID 504444; further: nearly all actives have a fitted effect of over 60% in size
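Reporter: ARE-Fluc in A549. Exposure: 18-24 h, 37 °C, 5% CO2, 5% FBS OPTI-MEM. Readouts: fluorescent cytotoxicity (CellTiter-Fluor), then luminescent Nrf2 signal after BugLite.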
A549 tox: kills or reduces viability of A549 cells in Nrf2 counter-screen; hit rate 0.16% among 390,000; AID 504648; Potency, µM (doses to about 46 µM), most hits filed as inhibitors; A549 ARE-Fluc cells, CellTiter-Fluor viability, 18-24 h
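Cytotoxicity counterscreen: CellTiter-Fluor fluorescence was measured in A549 ARE_Fluc cells after 18-24 h of compound exposure in a concentration series. The subsequent BugLite luminescent read reports ARE-luciferase activity.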
KB-3-1 cytotox: kills parental KB-3-1 adenocarcinoma cells; KB-3-1 viability, CellTiter-Glo ATP luminescence, 72 h; Potency, µM (top dose mostly 46.1 µM), hits mostly cytotoxic; hit rate 1.4% among 400,000; AID 1347075; further: nearly all actives have a fitted effect of over 60% in size
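Parental KB-3-1 viability, qHTS format: 72 h compound exposure, 37 °C; CellTiter-Glo; media-only wells and DMSO plates as controls; concentration-effect fits on corrected data.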
PI4K2A block: blocks human PI4K2A kinase activity | purified PI4K2A, ADP-Glo luminescence, 1 h; hits give low values | activity change, negative = inhibition, % at 76.9 µM | hit rate 0.13% among 420,000 | Q9BTU6; in the data active means activity change below about -50%; inconclusive means mostly about -30% to -49%
Target sequence (Q9BTU6 whole entry, looked up): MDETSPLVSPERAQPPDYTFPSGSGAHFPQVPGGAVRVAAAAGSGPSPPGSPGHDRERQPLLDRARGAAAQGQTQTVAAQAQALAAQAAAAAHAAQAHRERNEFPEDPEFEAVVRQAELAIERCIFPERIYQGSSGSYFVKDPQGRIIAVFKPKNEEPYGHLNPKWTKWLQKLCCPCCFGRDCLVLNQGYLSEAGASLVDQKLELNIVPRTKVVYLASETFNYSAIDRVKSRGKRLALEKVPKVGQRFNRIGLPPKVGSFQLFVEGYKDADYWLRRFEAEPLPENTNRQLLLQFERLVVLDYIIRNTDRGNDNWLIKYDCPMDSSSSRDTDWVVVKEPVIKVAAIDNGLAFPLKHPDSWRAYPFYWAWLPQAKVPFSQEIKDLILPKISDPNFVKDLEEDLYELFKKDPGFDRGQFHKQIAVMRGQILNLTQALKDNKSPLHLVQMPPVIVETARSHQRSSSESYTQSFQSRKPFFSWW
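ADP-Glo luminescence measured ADP generated by PI4K2A enzyme (4 ug/mL before mixing) with 1.2 mM PI substrate (pre-mix) and 300 microM ATP (pre-mix). Tris pH7.5 buffer with MgCl2, Triton X-100; 1 h reaction at ambient temperature.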
Large screens that a line does not name were inactive. Shown are actives, neighbours in structure and some others; about 5.7% of the full set was active somewhere. Unless noted, the call rests on the fitted dose curve; in most records, active means well fitted curve in the direction sought with a large enough effect; inconclusive means small, poorly fitted or top-dose-only effect, or another doubt; inactive means no such curve, though single readings can be large; an effect the other way counts as inactive or inconclusive.

CCOc1cc(C(=O)NCCN2C(=O)S/C(=C\c3cccnc3)C2=O)cc(OCC)c1OCC	none
CCc1ccc(S(=O)(=O)/N=C2\C=C(NS(=O)(=O)c3ccccc3)C(=O)c3ccccc32)cc1	Nrf2 block inconclusive, PI4K2A block -50.1
CSCCC1NC2(C(=O)Nc3c(C)cc(Cl)cc32)[C@@H]2C(=O)N(C3CCCC3)C(=O)[C@H]12 (some centres undefined)	KB-V1 cytotox 4.6µM, Nrf2 block inconclusive, KB-3-1 cytotox inconclusive
O=C(Nc1ccc(N2CCN(C(=O)c3ccc(Cl)cc3)CC2)cc1)c1ccc2c(c1)OCCO2	Nrf2 block 6.5µM
Cc1ccc(S(=O)(=O)N2CCOC2CNC(=O)C(=O)NCCCc2ccccc2)cc1 (centres undefined)	KB-V1 cytotox inconclusive, Nrf2 block 21µM
COc1ccc(CCNC(=O)CSCc2ccc(Cl)cc2)cc1OC	KB-V1 cytotox 6.5µM
Clc1cccc(-c2nc(NCc3cccnc3)c3ccccc3n2)c1	KB-V1 cytotox 14.6µM (no result: Nrf2 block)
O=C(NCCC1=CCCCC1)c1ccc(Cl)c(S(=O)(=O)N2CCCCC2)c1	Nrf2 block 15µM
O=C(CN1C(=O)COc2ccccc21)N(Cc1ccc2c(c1)OCO2)CC1CCCO1 (centres undefined)	KB-V1 cytotox 4.1µM (no result: Nrf2 block)
Cc1ccc(NC(C)C(=O)N/N=C/c2ccc([N+](=O)[O-])s2)cc1 (centres undefined)	Giardia kill -83.7, Nrf2 block inconclusive, A549 tox inconclusive, KB-3-1 cytotox inconclusive
CC1(C(=O)NCc2cccs2)Cc2c(-c3ccccc3)ccnc2O1 (centres undefined)	KB-V1 cytotox inconclusive, KB-3-1 cytotox 5.8µM (no result: Giardia kill, Nrf2 block, A549 tox)
Cc1ccc(/C=N/N2C(=S)SC(C)(C)C2N(O)C(=O)Nc2ccc([N+](=O)[O-])cc2)cc1 (centres undefined)	KB-V1 cytotox inconclusive, Nrf2 block inconclusive, A549 tox inconclusive
O=C(c1ccc(N2CCCC2=O)cc1)N1CCN(c2ccc(Cl)cc2)CC1	KB-V1 cytotox inconclusive, Nrf2 block 18µM
S=C(NCCSCc1c(Cl)cccc1Cl)Nc1ccccc1	KB-V1 cytotox 21µM, Nrf2 block inconclusive, KB-3-1 cytotox inconclusive
Cc1ccc(-n2c(SCC(=O)N3CC(=O)Nc4ccccc43)nc3ccccc3c2=O)cc1	KB-V1 cytotox 18µM, Nrf2 block inconclusive, KB-3-1 cytotox inconclusive
CN(C)c1cccc(C(=O)OCC(=O)N2CCc3ccccc3C2)c1	none
CC(C)c1ccc(-n2cccc2/C=C2/C(=N)N3C=CSC3=NC2=O)cc1	KB-V1 cytotox 21µM, KB-3-1 cytotox inconclusive
CCN(C(=O)C1CCN(c2ncccn2)CC1)c1ccccc1	none (no result: KB-V1 cytotox, Giardia kill, Nrf2 block, A549 tox, KB-3-1 cytotox)
COc1cccc(Cn2c(C(C)n3c(-c4cnccn4)nc4ccccc43)nc3ccccc32)c1 (centres undefined)	KB-V1 cytotox 16.4µM, KB-3-1 cytotox inconclusive (no result: Giardia kill, Nrf2 block, A549 tox)
c1ccc(C[n+]2ccc3ccccc3c2)cc1	Nrf2 block inconclusive, KB-3-1 cytotox inconclusive
CC(=O)Nc1ccc2nc(NC(=O)COc3ccccc3C)sc2c1	KB-3-1 cytotox inconclusive
CCOc1cc(N2CCOCC2)c(OCC)cc1NS(=O)(=O)c1ccc(Cl)s1	KB-V1 cytotox 5.2µM, KB-3-1 cytotox 6.5µM
C[C@H](NC(=O)/C(C#N)=C/c1ccc(O)c(O)c1)c1ccccc1	none (no result: KB-V1 cytotox, Giardia kill, Nrf2 block, A549 tox, KB-3-1 cytotox)
N=c1c2c(ccn1Cc1ccccc1)Oc1ccc3ccccc3c1C2c1ccccc1 (centres undefined)	Nrf2 block 5.17µM, A549 tox 11.6µM (no result: KB-V1 cytotox, Giardia kill, KB-3-1 cytotox)
Cc1ccc(NC(=O)CCS(=O)(=O)c2cc(Br)cc3c2N(C(=O)C2CC2)CC3)cc1	none (no result: Giardia kill)
CC(NC(=O)Nc1ccc(Cl)cc1)c1ccccc1 (centres undefined)	none
COCCOC(=O)c1c(C)oc2ccc(NS(=O)(=O)c3ccc(F)cc3)cc12	KB-V1 cytotox 5.17µM, Nrf2 block inconclusive
COc1cc(OC)cc(C(=O)NC(C)c2ccc(Br)cc2)c1 (centres undefined)	none
CC(C)n1c(O)c(N=NC(=O)C2COc3ccccc3O2)c2ccccc21 (centres undefined)	KB-V1 cytotox 16µM, Nrf2 block inconclusive
COc1cccc(CNC(=O)c2c(C)nn(-c3ccc(F)cc3)c2-n2cccc2)c1	KB-V1 cytotox 9.2µM (no result: Giardia kill)
Cc1ccnc(SCc2cc(=O)c(OC(=O)c3ccc(C)c([N+](=O)[O-])c3)co2)n1	none (no result: KB-V1 cytotox, Giardia kill, Nrf2 block, A549 tox, KB-3-1 cytotox)
OC(COCc1cccs1)CN1CCN(c2cccc(C(F)(F)F)c2)CC1 (centres undefined)	KB-V1 cytotox 23µM
CCOC(=O)c1ccc(NC(=O)C2CCN(S(=O)(=O)Cc3ccccc3)CC2)cc1	none (no result: Giardia kill)
CCSc1ncc(Cl)c(C(=O)N(Cc2ccccc2)c2ccc(OC)cc2)n1	Nrf2 block inconclusive (no result: KB-V1 cytotox, Giardia kill, KB-3-1 cytotox)
CC(=O)c1nnn(-c2nc(C#N)nc(N3CCOCC3)n2)c1C	none (no result: PI4K2A block)
CCS(=O)(=O)N1Cc2ccccc2CC1C(=O)NCC12CC3CC(CC(C3)C1)C2 (centres undefined)	KB-V1 cytotox 23µM
Cn1c(SC(C(=O)Nc2ccc(F)cc2)c2ccccc2)nc2ccccc21 (centres undefined)	KB-V1 cytotox inconclusive
COc1ccc(NC(=S)NC2CCCCCC2)c(OC)c1	KB-V1 cytotox 18.4µM, KB-3-1 cytotox inconclusive
Cc1ccc(-n2c(C3CC3c3ccc(Cl)cc3)n[nH]c2=S)cc1 (centres undefined)	KB-V1 cytotox 21µM (no result: Nrf2 block)
O=C(NCC1CCCO1)C(c1ccncc1)N(Cc1cccs1)C(=O)Cn1nnc(-c2ccc(F)cc2)n1 (centres undefined)	Nrf2 block inconclusive
O=C(Nc1ccc(Cl)cc1)N1CCN(Cc2nc3ccccc3c(=O)[nH]2)CC1	none (no result: KB-V1 cytotox, Giardia kill, Nrf2 block, A549 tox, KB-3-1 cytotox)
CCOC(=O)c1c(C)nc2sc(C(=O)Nc3ccc(OC)cc3)c(N)c2c1-c1ccc(OC)cc1	KB-V1 cytotox 4.11µM, A549 tox inconclusive, KB-3-1 cytotox 5.8µM
CCOC(=O)C1(S(=O)(=O)c2ccc(Cl)cc2)CCN(Cc2ccc(Cl)cc2)CC1	KB-V1 cytotox 8.2µM, Nrf2 block inconclusive, KB-3-1 cytotox inconclusive
O=S(=O)(c1ccc2[nH]c3c(c2c1)CCCCC3)N1CCN(c2cccc(Cl)c2)CC1	Nrf2 block inconclusive (no result: Giardia kill)
CCn1c(-c2csc3c2CCCC3)n[nH]c1=S	KB-V1 cytotox inconclusive
CCCCn1c(-c2csc3c2CCC(C)C3)n[nH]c1=S (centres undefined)	KB-V1 cytotox 15µM, KB-3-1 cytotox 21µM (no result: Nrf2 block)
Nc1ncnc2c1ncn2C1CCCC1	PI4K2A block -65
COc1cccc(-c2cc(C(=O)Nc3cc(OC)c(OC)c(OC)c3)on2)c1	KB-V1 cytotox inconclusive, KB-3-1 cytotox 9.2µM (no result: Giardia kill)
CCc1ccc(NC(=O)CSc2ncc(S(=O)(=O)c3cc(C)ccc3C)c(=O)[nH]2)cc1	none (no result: Giardia kill)
Cc1cccc(NC(=O)[C@H]2CC(=O)O[C@@H]2c2ccccc2)c1C	none (no result: KB-V1 cytotox, Giardia kill, Nrf2 block, A549 tox, KB-3-1 cytotox)
